Our source for the outcome and AC50 values is PubChem BioAssay (EPA / NIEHS).

The nature of test [1]: ATG_GLI_CIS: Attagene CIS-FACTORIAL HepG2 Assay for human Zinc Finger Protein GLI1 (AID 2282945). The following applies: HepG2, Attagene cis-factorial reporter mRNA, GLI element; actives raise or lower the signal. The essentials: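 Bidirectional curve fits relative to DMSO, using reporter mRNA levels from RT-PCR plus capillary electrophoresis. Cells were HepG2 transiently carrying cis-regulated reporter constructs, harvested 24 h after dosing.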

The target of test [2] is Bile acid receptor (Homo sapiens) (UniProt Q96RI1). Description: ATG_IR1_CIS: Attagene CIS-FACTORIAL HepG2 Assay for human Nuclear Receptor Subfamily 1 Group H Member 4 (NR1H4), IR1 submotif (AID 2282946). The following applies: IR1 reporter transcription, actives raise or lower the signal. The procedure, abridged:
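HepG2 cells transiently transfected with multiplexed cis-element reporter units read endogenous transcription factor activity. After 24 h compound exposure, reporter mRNA was quantified by RT-PCR, fluorescent labelling, HpaI digestion and capillary electrophoresis; bidirectional fitting versus DMSO baseline.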

Test [3] can be described thus: ATG_GRE_CIS: Attagene CIS-FACTORIAL HepG2 Assay for human Glucocorticoid Response Elements (GRE) (AID 2282947). The following applies: HepG2 GRE cis-reporter, Attagene multiplex mRNA; actives raise or lower the signal. The procedure, abridged:
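Multiplexed cis-reporter mRNA induction, HepG2, 24 h post-dose. RT-PCR, FAM-labelled, HpaI-digested amplicons by CE. Bidirectional fit vs DMSO.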

Test [4] in a line: ATG_ISRE_CIS: Attagene CIS-FACTORIAL HepG2 Assay for human Interferon Regulatory Factor 1 (IRF1) binding to an Interferon-Stimulated Response Element (ISRE) (AID 2282948). The following applies: HepG2 ISRE cis-reporter (Attagene), mRNA transcription readout; actives raise or lower the signal. The procedure, abridged: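 Endogenous transcription factor activity read as reporter transcript abundance via RT-PCR and capillary electrophoresis. HepG2 cells transiently transfected, 24 h chemical exposure. Gain or loss fitted against DMSO baseline.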

Test [5] can be described thus: ATG_M_32_CIS: Attagene CIS-FACTORIAL HepG2 Assay for M32 Transcription Factor (Internal Marker) (AID 2282949).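 Further: background control marker of the multiplexed CIS panel rather than a real target.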 The following applies: HepG2 Attagene cis-factorial M32 reporter, mRNA; actives raise or lower the signal. The procedure, abridged:
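Using DMSO as baseline, bidirectional curve fits were applied to reporter mRNA signals. These came from transiently transfected HepG2 cells exposed for 24 h, with RNA analysed by RT-PCR, FAM primer extension, HpaI digestion and CE.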

In test [6] the target is Hypoxia-inducible factor 1-alpha (Homo sapiens) (UniProt Q16665). The test can be described thus: ATG_HIF1a_CIS: Attagene CIS-FACTORIAL HepG2 Assay for human Hypoxia Inducible Factor 1 (HIF1A) (AID 2282951). To be noted: HepG2 Attagene cis-factorial HIF1a reporter transcription; actives raise or lower the signal. The procedure, abridged: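 Endogenous-TF cis reporter readout, human HepG2 cells, 24 h incubation; mRNA detected via RT-PCR and capillary electrophoresis fluorescence; DMSO-normalised bidirectional fitting.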

Test [7] concerns the target Hepatocyte nuclear factor 6 (Homo sapiens) (UniProt Q9UBC0). Description: ATG_HNF6_CIS: Attagene CIS-FACTORIAL HepG2 Assay for human Hepatocyte Nuclear Factor 6 (HNF6) (AID 2282952). The following applies: HepG2 Attagene cis-factorial HNF6 reporter transcription; actives raise or lower the signal. The essentials:
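Using cis-element reporters in HepG2 liver cells, the assay tracks endogenous factor-driven transcription 24 h post-dosing. Signal comes from 6-FAM-labelled, HpaI-digested RT-PCR fragments, with gain or loss scored against DMSO.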

Test [8] addresses Heat shock factor protein 1 (Homo sapiens) (UniProt Q00613). Description: ATG_HSE_CIS: Attagene CIS-FACTORIAL HepG2 Assay for human Heat Shock Transcription Factor 1 (HSE) (AID 2282953). The following applies: HepG2 HSE cis-reporter, Attagene RNA transcription; actives raise or lower the signal. The essentials: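 After a 24 h incubation with test chemical, transfected HepG2 cells were harvested for RNA; reporter transcripts were measured by RT-PCR and capillary electrophoresis. Values reflect gain or loss of signal relative to DMSO.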

The nature of test [9]: ATG_MRE_CIS: Attagene CIS-FACTORIAL HepG2 Assay for human Metal Responsive Element (MRE) (AID 2282954). To be noted: HepG2 MRE cis-reporter transcription, Attagene multiplex; actives raise or lower the signal. The procedure, abridged:
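Multiplexed cis-reporter assay in human HepG2 liver cells, 24 h incubation with test chemical. Reporter transcripts measured by RT-PCR and capillary electrophoresis; values from bidirectional curve fitting versus DMSO.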

A short description of test [10]: ATG_PBREM_CIS: Attagene CIS-FACTORIAL HepG2 Assay for human Phenobarbital-responsive Enhancer Module (PBREM) (AID 2282955). To be noted: HepG2 PBREM cis-reporter, Attagene multiplexed transcription; actives raise or lower the signal. The essentials:
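Readout: reporter mRNA, fluorescent RT-PCR fragments separated by capillary electrophoresis. System: HepG2 transiently transfected with cis-regulated reporter units. Exposure: 24 h. Analysis: bidirectional, DMSO baseline.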

The target of test [11] is Paired box protein Pax-6 (Homo sapiens) (UniProt P26367). Description: ATG_Pax6_CIS: Attagene CIS-FACTORIAL HepG2 Assay for human Paired Box 6 (PAX6) (AID 2282956). The following applies: HepG2 CIS-FACTORIAL PAX6 reporter transcription, RNA readout; actives raise or lower the signal. The essentials: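 Read-out is reporter transcript level, measured by RT-PCR with fluorescent primer extension and capillary electrophoresis after 24 h dosing of transfected HepG2 cells. Activity in either direction fitted relative to DMSO control.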

Test [12] is described as follows: ATG_PXRE_CIS: Attagene CIS-FACTORIAL HepG2 Assay for human Pregnane X Receptor Element (PXRE) (AID 2282957). The following applies: HepG2 Attagene CIS-FACTORIAL PXRE reporter, mRNA; actives raise or lower the signal. The procedure, abridged: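 Using HepG2 transfected with multiple reporter transcription units, endogenous factor-driven transcription was scored as reporter mRNA after 24 h exposure.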

A short description of test [13]: ATG_PPRE_CIS: Attagene CIS-FACTORIAL HepG2 Assay for human Peroxisome Proliferator-activated Response Element (PPRE) (AID 2282958). The following applies: HepG2 PPRE cis-element reporter, Attagene transcription factor profiling; actives raise or lower the signal. The procedure, abridged:
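After human HepG2 hepatoma cells were transiently transfected with cis-promoter reporter constructs, they were exposed to test chemicals for 24 hours. Reporter RNA was then reverse-transcribed, PCR-amplified, FAM-labeled, HpaI-digested and quantified by capillary electrophoresis.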

A short description of test [14]: ATG_RORE_CIS: Attagene CIS-FACTORIAL HepG2 Assay for human RAR-related Orphan Receptor Element (RORE) (AID 2282959). The following applies: HepG2 Attagene cis-factorial RORE reporter, mRNA; actives raise or lower the signal. The essentials: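 Measured here: transcript induction of a cis-regulated reporter in HepG2 cells transiently transfected via FuGene 6. After 24 h, RNA was processed by RT-PCR and fluorescent capillary electrophoresis; DMSO defined baseline activity.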

Test [15] can be described thus: ATG_Sox_CIS: Attagene CIS-FACTORIAL HepG2 Assay for human SRY-box transcription factor (SOX) (AID 2282960). To be noted: HepG2 Attagene cis-factorial SOX reporter, mRNA; actives raise or lower the signal. The essentials:
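Using transiently transfected HepG2 cells, reporter transcription driven by cis elements was assessed 24 h after dosing. Signal was fluorescence of capillary-separated RT-PCR products, with DMSO defining baseline activity.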

Test [16] deals with Transcription factor Sp1 (Homo sapiens) (UniProt P08047). The test can be described thus: ATG_Sp1_CIS: Attagene CIS-FACTORIAL HepG2 Assay for human Specificity Protein 1 (Sp1) (AID 2282961). The following applies: HepG2 Sp1 cis-reporter transcription, actives raise or lower the signal. The essentials:
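After transient transfection of HepG2 cells with cis-promoter reporter units and 24 h chemical treatment, reporter transcripts were quantified by RT-PCR and capillary electrophoresis fluorescence. Gain- and loss-of-signal fitted against DMSO.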

A short description of test [17]: ATG_SREBP_CIS: Attagene CIS-FACTORIAL HepG2 Assay for human Sterol Regulatory Element Binding (SREBP) (AID 2282962). The following applies: HepG2 Attagene cis-factorial SREBP reporter, mRNA; actives raise or lower the signal. The procedure, abridged:
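Endogenous SREBP activity read as cis-element-driven reporter transcript in transiently transfected HepG2, 24 h post-dosing; quantified via RT-PCR plus capillary electrophoresis of fluorescent fragments. Gain or loss of signal fitted relative to DMSO baseline.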

A short description of test [18]: ATG_M_06_CIS: Attagene CIS-FACTORIAL HepG2 Assay for M06 Transcription Factor (Internal Marker) (AID 2282950). To be noted: HepG2 Attagene CIS-FACTORIAL M06 internal marker reporter; actives raise or lower the signal. The procedure, abridged: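 Fluorescence-labelled RT-PCR products from cis-promoter reporter units, cut with HpaI and resolved by capillary electrophoresis, give the signal. Cells are human HepG2, dosed for 24 h. Serves as background control, fitted relative to DMSO.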

In general, AC50 refers to the concentration giving half of the maximal activity seen.

Each structure is given as a SMILES string. Where “and” joins values, the source holds several entries; their conditions need not be identical. Equal values may be shown once. Where a structure was tested more than once in an assay, its records may differ in their call. Calls of active or inactive are those of the source. How the source made its calls: active means hit-call score of the fitted dose curve at least 0.9, where 1 is the maximum; inactive means score below 0.9.

Chain of Paired box protein Pax-6 (Homo sapiens) (P26367 whole entry, looked up): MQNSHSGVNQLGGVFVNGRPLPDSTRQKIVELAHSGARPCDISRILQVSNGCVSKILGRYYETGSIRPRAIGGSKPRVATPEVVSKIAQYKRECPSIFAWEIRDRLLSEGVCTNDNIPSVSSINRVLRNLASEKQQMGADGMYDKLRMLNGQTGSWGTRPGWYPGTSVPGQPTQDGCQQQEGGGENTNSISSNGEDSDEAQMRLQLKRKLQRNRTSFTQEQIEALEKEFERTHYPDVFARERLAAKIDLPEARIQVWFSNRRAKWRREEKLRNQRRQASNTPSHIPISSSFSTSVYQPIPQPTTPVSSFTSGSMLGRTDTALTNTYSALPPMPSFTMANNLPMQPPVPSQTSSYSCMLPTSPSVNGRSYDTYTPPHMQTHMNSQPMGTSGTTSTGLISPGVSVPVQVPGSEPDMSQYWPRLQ
Chain of Heat shock factor protein 1 (Homo sapiens) (Q00613 whole entry, looked up): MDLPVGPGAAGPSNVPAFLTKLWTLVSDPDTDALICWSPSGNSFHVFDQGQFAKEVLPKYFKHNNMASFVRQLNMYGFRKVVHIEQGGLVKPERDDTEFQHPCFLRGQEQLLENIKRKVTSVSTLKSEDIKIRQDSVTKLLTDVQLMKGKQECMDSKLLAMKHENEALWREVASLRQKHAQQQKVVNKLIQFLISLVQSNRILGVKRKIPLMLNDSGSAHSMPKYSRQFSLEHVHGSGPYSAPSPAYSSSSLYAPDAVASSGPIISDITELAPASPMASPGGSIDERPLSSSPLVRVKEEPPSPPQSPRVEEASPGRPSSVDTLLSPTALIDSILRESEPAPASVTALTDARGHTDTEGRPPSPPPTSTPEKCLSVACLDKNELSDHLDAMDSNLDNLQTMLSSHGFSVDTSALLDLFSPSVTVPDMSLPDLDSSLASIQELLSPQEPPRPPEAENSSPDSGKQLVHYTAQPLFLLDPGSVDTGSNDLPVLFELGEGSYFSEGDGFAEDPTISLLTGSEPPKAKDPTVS
Chain of Bile acid receptor (Homo sapiens) (Q96RI1 whole entry, looked up): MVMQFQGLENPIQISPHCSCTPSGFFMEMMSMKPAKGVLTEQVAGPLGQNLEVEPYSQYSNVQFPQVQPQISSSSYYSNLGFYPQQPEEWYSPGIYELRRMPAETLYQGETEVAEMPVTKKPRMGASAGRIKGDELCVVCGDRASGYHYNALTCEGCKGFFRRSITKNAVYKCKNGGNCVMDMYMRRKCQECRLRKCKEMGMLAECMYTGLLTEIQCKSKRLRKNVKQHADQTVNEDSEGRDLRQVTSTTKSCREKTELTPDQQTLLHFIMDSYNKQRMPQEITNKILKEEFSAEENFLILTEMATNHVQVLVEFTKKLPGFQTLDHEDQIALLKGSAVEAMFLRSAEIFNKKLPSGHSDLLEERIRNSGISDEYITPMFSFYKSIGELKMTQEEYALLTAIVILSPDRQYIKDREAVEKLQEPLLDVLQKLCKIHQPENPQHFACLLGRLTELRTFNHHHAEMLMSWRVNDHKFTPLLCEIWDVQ
Chain of Hepatocyte nuclear factor 6 (Homo sapiens) (Q9UBC0 whole entry, looked up, the tested form may be a part): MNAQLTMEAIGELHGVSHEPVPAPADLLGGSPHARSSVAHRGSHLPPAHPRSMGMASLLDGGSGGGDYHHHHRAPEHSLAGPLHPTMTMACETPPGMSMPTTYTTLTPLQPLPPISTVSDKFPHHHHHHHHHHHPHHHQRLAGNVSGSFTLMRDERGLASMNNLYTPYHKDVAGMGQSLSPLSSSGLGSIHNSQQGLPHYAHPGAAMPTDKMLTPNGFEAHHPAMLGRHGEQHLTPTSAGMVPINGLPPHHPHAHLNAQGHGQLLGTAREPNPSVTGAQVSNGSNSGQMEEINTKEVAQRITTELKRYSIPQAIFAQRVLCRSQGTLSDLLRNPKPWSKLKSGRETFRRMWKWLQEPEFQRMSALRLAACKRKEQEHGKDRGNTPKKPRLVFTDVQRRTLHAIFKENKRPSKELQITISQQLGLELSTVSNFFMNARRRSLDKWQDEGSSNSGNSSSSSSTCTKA
Chain of Transcription factor Sp1 (Homo sapiens) (P08047 whole entry, looked up): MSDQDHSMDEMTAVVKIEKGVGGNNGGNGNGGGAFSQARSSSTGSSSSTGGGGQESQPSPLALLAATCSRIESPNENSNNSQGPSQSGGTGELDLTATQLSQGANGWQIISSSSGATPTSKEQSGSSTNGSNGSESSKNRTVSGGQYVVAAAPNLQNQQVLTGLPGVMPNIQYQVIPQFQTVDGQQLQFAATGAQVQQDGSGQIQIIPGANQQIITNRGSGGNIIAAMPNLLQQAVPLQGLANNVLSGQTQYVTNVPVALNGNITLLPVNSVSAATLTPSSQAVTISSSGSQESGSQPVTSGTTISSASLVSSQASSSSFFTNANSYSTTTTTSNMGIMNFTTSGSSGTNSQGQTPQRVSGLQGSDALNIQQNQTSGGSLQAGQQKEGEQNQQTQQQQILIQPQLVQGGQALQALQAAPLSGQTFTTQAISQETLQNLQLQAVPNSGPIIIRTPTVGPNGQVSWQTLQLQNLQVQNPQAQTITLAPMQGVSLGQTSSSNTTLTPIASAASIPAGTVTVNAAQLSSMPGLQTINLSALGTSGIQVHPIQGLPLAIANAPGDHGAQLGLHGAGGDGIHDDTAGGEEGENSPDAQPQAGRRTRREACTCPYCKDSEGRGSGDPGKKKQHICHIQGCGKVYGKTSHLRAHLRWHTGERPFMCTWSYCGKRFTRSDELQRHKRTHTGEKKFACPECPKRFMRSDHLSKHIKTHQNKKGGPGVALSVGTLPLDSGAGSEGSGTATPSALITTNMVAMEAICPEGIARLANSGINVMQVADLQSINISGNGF
Chain of Hypoxia-inducible factor 1-alpha (Homo sapiens) (Q16665 whole entry, looked up): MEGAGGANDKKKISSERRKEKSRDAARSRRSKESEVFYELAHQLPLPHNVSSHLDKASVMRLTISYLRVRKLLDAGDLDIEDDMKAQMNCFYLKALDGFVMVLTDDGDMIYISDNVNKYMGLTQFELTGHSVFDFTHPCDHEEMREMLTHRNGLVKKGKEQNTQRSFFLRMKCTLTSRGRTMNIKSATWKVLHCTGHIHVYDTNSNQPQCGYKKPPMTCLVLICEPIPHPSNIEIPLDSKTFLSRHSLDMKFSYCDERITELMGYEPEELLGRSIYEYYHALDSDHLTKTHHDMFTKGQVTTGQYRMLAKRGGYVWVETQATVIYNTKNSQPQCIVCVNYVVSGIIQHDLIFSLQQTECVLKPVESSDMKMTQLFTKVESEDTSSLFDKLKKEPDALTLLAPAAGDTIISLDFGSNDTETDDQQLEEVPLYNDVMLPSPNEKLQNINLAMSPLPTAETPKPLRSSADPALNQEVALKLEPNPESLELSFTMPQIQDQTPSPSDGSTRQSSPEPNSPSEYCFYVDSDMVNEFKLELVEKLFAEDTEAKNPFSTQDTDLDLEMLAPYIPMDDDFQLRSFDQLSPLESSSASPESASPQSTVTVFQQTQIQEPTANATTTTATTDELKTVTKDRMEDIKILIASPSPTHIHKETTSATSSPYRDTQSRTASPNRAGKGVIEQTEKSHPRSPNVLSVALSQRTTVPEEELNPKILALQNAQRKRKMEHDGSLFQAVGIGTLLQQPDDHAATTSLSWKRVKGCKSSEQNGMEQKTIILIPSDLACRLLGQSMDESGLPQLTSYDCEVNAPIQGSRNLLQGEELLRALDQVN

As to `CC(C)N(C(=O)COc1nnc(C(F)(F)F)s1)c1ccc(F)cc1`, the compound was called inactive in test [1], in test [2], in test [3], in test [4], in test [5] and in [6]. Further, the outcome in [7], in test [8], in test [9], in test [11], in test [13] and in [14] was inactive. Further, the compound was called inactive in [15], in test [16] and in test [17]. The AC50 in [10] was 11.5 µM (active); in test [12] it was 7.54 µM (active).

For the compound `CNC(=O)Oc1cccc(N=CN(C)C)c1`, the compound was called inactive in [1], in [2], in test [4], in test [5], in test [18] and in test [6]. The result in test [7], in [8], in test [10], in test [11], in test [12] and in test [15] was inactive. Moreover, the outcome in test [16] was inactive. The concentration at half-maximal activity (AC50) in [9] is 72.1 µM (active); in test [13] it was 32.7 µM (active); in test [14], 90.4 µM (active); in [17] it was 84.6 µM (active).

As to `CNC(=O)/C=C(\C)OP(=O)(OC)OC`, the outcome in test [1], in test [2], in test [3], in test [4], in test [5] and in test [6] was inactive. In addition, the result in [7], in test [8], in test [9], in test [10], in test [11] and in test [12] was inactive. Besides, the compound was called inactive in test [13], in [15], in test [16] and in test [17].

As to `CCc1ccc(C(=O)NN(C(=O)c2cc(C)cc(C)c2)C(C)(C)C)cc1`, the result in [1], in test [2], in test [3], in [4], in [5] and in test [18] was inactive. For the same compound, the call in [6], in [7], in test [8], in [10], in [11] and in test [13] was inactive. The result in [14], in test [15], in [16] and in test [17] was inactive. In addition, the figures for the AC50 in test [9] and in test [12] were 18.2 µM (active) and 1.28 µM (active), respectively.

Turning to `Oc1cc(Cl)ccc1Oc1ccc(Cl)cc1Cl`, the compound was classed as inactive in [1], in [2], in test [3], in test [4], in test [5] and in [6]. Also, the outcome in test [7], in [8], in test [9], in [10], in test [11] and in test [12] was inactive. Also, the outcome in test [13], in test [14], in test [15], in test [16] and in [17] was inactive. The AC50 in test [3] was 11.1 µM (active); in [4] it was 13.5 µM (active) [middle of 4 runs]; in test [8], 17.4 µM (active) and 9.05 µM (active); in [9] it was 15.3 µM (active) [middle of 6 runs]; in test [10], 2.91 µM (active) and 3.38 µM (active) and 17.3 µM (active); in [11], 13.9 µM (active) and 8.6 µM (active). Moreover, the concentration at half-maximal activity (AC50) was 2.98 µM (active) [middle of 7 runs] in test [12]; 12.7 µM (active) and 15.1 µM (active) and 15.8 µM (active) in [14]; 11.1 µM (active) and 10.3 µM (active) in test [15].

Take `CCN(CC)C(=O)SCc1ccc(Cl)cc1`: the outcome in test [1], in test [2], in [3], in test [4], in [5] and in [6] was inactive. Further, the compound was called inactive in test [7], in test [8], in [11], in test [15], in test [16] and in [17]. The AC50 in test [9] is 65.9 µM (active); in test [12], 4.49 µM (active); in [14], 19 µM (active).
